Compound activity: PubChem, National Center for Advancing Translational Sciences (NCATS)
This is a sample that favours compounds with a hit; in the whole collection about 2.5% have one here.
Cruzain inh noDet = blocks cruzain activity in detergent-free assay | purified cruzain, Z-FR-AMC fluorescence, no detergent | 200,000 compounds, 2.3% hits | Potency, µM, inactives show max response, negative = inhibition, usual class: inhibitors | AID 1476;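 note: plate controls were enzyme without inhibitor for no effect and buffer without enzyme for full effect; nearly all actives have a fitted effect of over 40% in size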
Target sequence (P25779 123-467 limits assumed): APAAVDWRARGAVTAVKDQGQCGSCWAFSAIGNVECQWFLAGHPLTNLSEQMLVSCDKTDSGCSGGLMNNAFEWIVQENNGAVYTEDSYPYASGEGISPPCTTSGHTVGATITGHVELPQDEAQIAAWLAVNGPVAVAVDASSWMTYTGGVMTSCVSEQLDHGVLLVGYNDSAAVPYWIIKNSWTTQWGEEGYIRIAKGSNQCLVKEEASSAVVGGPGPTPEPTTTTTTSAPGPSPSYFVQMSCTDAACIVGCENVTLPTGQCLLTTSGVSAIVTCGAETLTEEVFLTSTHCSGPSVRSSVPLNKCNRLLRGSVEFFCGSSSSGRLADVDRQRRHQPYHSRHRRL
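Purified cruzain at 1.5 nM, pre-incubated 15 min with compound at room temperature in 100 mM sodium acetate pH 5.5, 5 mM DTT, 0.00005% Triton X-100. Reaction started with 2 uM Z-FR-AMC; AMC fluorescence increase over 60 s gives rate.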
Cruzain Triton = blocks cruzain activity in presence of Triton detergent | AID 1478 | purified cruzain, Z-FR-AMC fluorescence, 0.01% Triton | Potency, µM, for inactives: max response, negative = inhibition, usual class: inhibitors | 200,000 compounds, 0.43% hits;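 note: plate controls were neutral wells for no effect and buffer without enzyme for full effect; nearly all actives have a fitted effect of over 40% in size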
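Sodium acetate buffer (100 mM, pH 5.5) containing 5 mM DTT and 0.01% Triton X-100 hosted 1.5 nM cruzain and test compound for 15 min at room temperature. Cleavage of 2 uM Z-FR-AMC was then tracked by fluorescence.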
The depositor's hits bear a star; ? = inconclusive; ! = a repeat was not active. Calls come from the whole dose curve; as a rule, active = well fitted curve in the direction sought with a large enough effect; inconclusive = small, poorly fitted or top-dose-only effect, or another doubt; inactive = no such curve, though single readings can be large; an effect the other way counts as inactive or inconclusive. Potency is the fitted concentration of half-maximal effect.

SMILES	Cruzain inh noDet	Cruzain Triton
COc1ccc(-c2nc(CN3CCC(C(=O)NCCCN4CCN(c5ccccc5F)CC4)CC3)c(C)o2)cc1OC	-5.7%	-1.6%
CC(C)c1ccc(-c2c(C#N)c(N)nc(SCC(=O)N3CCCCCC3)c2C#N)cc1	-8.8%	-3.1%
CCC(=O)Nc1ccc(NC(=O)CSc2nc3cc4c(cc3cc2C)CCC4)cc1	25.1µM*	5.7%
Cc1cc2ccccc2nc1SCC(=O)Nc1nc(-c2ccccc2)cs1	7.94µM*	4.4%
O=C(OOC(=O)c1ccccc1)c1ccccc1	0.7%	2.4%
CCC(C)c1ccc2oc(-c3ccc(NC(=O)c4ncn[nH]4)cc3)nc2c1 (stereo unspecified)	3.98µM*	-10.3%
COCCNC(=O)Cn1c(=O)n(CCCCCC(=O)NCc2ccccc2Cl)c(=O)c2sccc21	14.2%	-10.5%
CCOC(=O)c1c(C)[nH]c(C)c1S(=O)(=O)NCC(=O)N1CCN(c2cccc(C)c2)C(C)C1 (stereo unspecified)	29.7%	-1.6%
O=C(CN1C(=O)C2CCCN2c2ncc(Cl)cc21)NCc1ccc2c(c1)OCO2 (stereo unspecified)	25.1µM*	3.0%
Cc1ccc(S(=O)(=O)N2CCc3cc(C(=O)N(C)Cc4ccccc4)ccc32)cc1	4.6%	-4.9%
O=C(CNC(=O)c1ccccc1F)OC(C(=O)Nc1cc(C(F)(F)F)ccc1Cl)c1ccccc1 (stereo unspecified)	7.94µM*	5.01µM*
Fc1ccc(CSc2ncnc3c2oc2ccccc23)cc1	0.0%	-3.1%
CNc1nc(-c2ccccc2)nc(-c2ccccc2)c1C#N	7.94µM*	-2.0%
COc1ccc(NC(=O)CSc2ncccc2C(=O)OC(C)C)cc1OC	9.3%	-1.6%
CCc1ccc(-n2nc(CO)c(C(=O)NCCCc3ccccc3)n2)cc1	0.2%	-2.4%
Cc1ccc(OCc2nc(-c3ccc(C(=O)N4CCN(c5cccc(C(F)(F)F)c5)CC4)cc3)oc2C)cc1	8.8%	-1.0%
O=C1C2C3C=CC(C4CC34)C2C(=O)N1/N=C/c1ccc([N+](=O)[O-])s1 (stereo unspecified)	-1.1%	-1.8%
Cc1cc(NC(=O)CSc2nc3c(sc4ccccc43)c(=O)n2CCc2ccccc2)n[nH]1	7.94µM*	7.7%
CSc1ccc(CCNC(=O)c2ccc3c(c2)c(C)c(C)n3Cc2ccc(F)cc2)cc1	15.8µM*	1.7%
COc1ccc(OC)c(C2=NNC(=NCc3ccc4c(c3)OCO4)SC2)c1	12.6µM*	-8.4%
O=C(c1ccc2c(c1)CCN2S(=O)(=O)c1ccc(Cl)cc1)N1CCN(c2ccccc2F)CC1	-6.7%	-1.6%
COC(=O)C1CN(C#N)N(c2ccc(Cl)cc2)C12c1ccccc1-c1ccccc12 (stereo unspecified)	25.1µM*	-9.2%
COc1ccccc1NS(=O)(=O)c1cc([N+](=O)[O-])ccc1N/N=C/c1c(C)[nH]c2ccccc12	7.94µM*	-0.3%
CC(C)=CCc1c2c(c3occ(-c4ccc(O)c(O)c4)c(=O)c3c1O)C=CC(C)(C)O2	25.1µM*!	-1.2%
O=C(NCCc1ccccc1)c1cc(Sc2cccc(Cl)c2)nc2ccccc12	-2.0%	1.6%
SMILES	Cruzain inh noDet	Cruzain Triton
CN(C)S(=O)(=O)c1ccc(C(=O)Nc2nc(-c3cc4ccccc4o3)cs2)cc1	?	-7.0%
COc1cc(OC)cc(C(=O)Nc2ccc(-c3nc4cc(C(C)C)ccc4o3)cc2)c1	12.6µM*	-1.9%
CCOCC(=O)Nc1nc2ccc(C)cc2s1	3.5%	-4.0%
CCOc1ccc(C(=O)c2cn(Cc3ccccc3)c3c(F)cc(F)cc3c2=O)cc1	1.9%	-1.2%
O=C(CC1C(=O)N(c2ccc(F)cc2)C(=O)N1Cc1ccc2c(c1)OCO2)Nc1ccc(Cl)cc1 (stereo unspecified)	-6.4%	-5.1%
COc1cccc(C(=O)Nc2nc(-c3nnn(-c4cccc(Cl)c4C)c3C)ns2)c1	-26.6%	-1.6%
CCCCn1c(O)c(/C=C2\C=NN=C2c2ccccc2)sc1=S	?	-3.8%
Nc1c(-c2nc(-c3ccccc3)cs2)c2ccccn2c1C(=O)c1ccc2c(c1)OCO2	?	-7.4%
O=C(COc1ccccc1F)Nc1ccc2nc(SCC(=O)N3CCOCC3)sc2c1	?	-12.8%
COc1ccc2oc(=O)c(C(=O)Nc3ccc(C(=O)O)cc3)cc2c1	18.5%	0.5%
CCOc1ccc(-c2nnc(SCC(=O)Nc3cc(C)ccc3OC)o2)cc1	?	31.6µM*
O=C(COC(=O)C(Cc1c[nH]c2ccccc12)NC(=O)c1ccc(Br)cc1)c1ccc(Cl)cc1 (stereo unspecified)	?	-0.8%
CCn1c(C)cc(/C=C2/NC(=O)N(Cc3ccccc3F)C2=O)c1C	?	-1.8%
CCOc1cc(C)c(C(C)C)cc1S(=O)(=O)n1ccnc1CC	?	-8.4%
COc1ccccc1N(C(=O)c1cncc(Br)c1)c1nc(-c2ccc(C)cc2)cs1	12.6µM*	-1.9%
CCCCc1cc(=O)oc2c(CN3CCCC3)c(O)c(Cl)cc12	?	28.2µM*
CCOC(=O)c1ccc(NC(=O)CSc2nnc3c4ccccc4n(CC)c3n2)cc1	-11.4%	-5.8%
COC(=O)c1cc(NC(=O)c2nn(C)c3c2CSc2ccccc2-3)cc(C(=O)OC)c1	14.7%	-3.2%
Cc1cc(C)c(S(=O)(=O)NCC(c2ccco2)N2CCOCC2)c(C)c1 (stereo unspecified)	14.7%	-0.1%
CCOc1cc(C(=O)Nc2ccc(S(=O)(=O)Nc3cc(OC)nc(OC)n3)cc2)cc(OCC)c1OCC	?	-14.1%
Cc1ccc(C)c(NC(=O)c2nc(S(C)(=O)=O)ncc2N(Cc2ccc(C(C)(C)C)cc2)Cc2ccco2)c1	7.94µM*	-3.2%
CCN(Cc1ccccc1)C(=O)c1cc(-c2ccccc2)n[nH]1	-16.1%	-5.9%
COc1ccc(N2CCN(C(=O)c3nn(-c4ccc(C)cc4)c(=O)n(C)c3=O)CC2)cc1	1.3%	-3.5%
COc1ccc(Br)cc1CNC(=O)Cn1c(=O)c2cccn2c2ccc(F)cc21	4.1%	-2.1%
Cn1cc(-c2nc3cnc(N4CCOCC4)nc3n(CCC#N)c2=O)c2ccccc21	-2.4%	-1.5%
SMILES	Cruzain inh noDet	Cruzain Triton
CCCCN(CC)C(=O)CSc1nc2n[nH]c(C)c2c(=N)n1-c1cccc(Cl)c1	?	-8.9%
COc1ccc(C(=O)N2CCC3(CCN(C)CC3)CC2)cc1	-7.5%	-0.8%
CC1=CC2=NC(=O)/C(=C\c3cc(C)n(-c4ccc(F)cc4)c3C)C(=N)N2O1	1.5%	-6.2%
CN1[C@H]2CC(OC(=O)[C@H](CO)c3ccccc3)C[C@H]1[C@H]1O[C@H]12 (stereo partly specified)	5.1%	3.9%
Cc1cc(C)c(S(=O)(=O)Nc2ccc3c(c2)CCC3)c(C)c1	-8.3%	-8.2%
COc1ccc(-c2noc(-c3ccc(N4CCOCC4)c([N+](=O)[O-])c3)n2)cc1OC	11.8%	-3.5%
CC1(C)C2([N+](=O)[O-])CN3CC1([N+](=O)[O-])CN(C2)C31CCCC1	-3.8%	6.0%
COc1ccc2c(Sc3ccc(C)cc3)c(C(=O)NCCc3ccccc3)[nH]c2c1	15.8µM*	-3.0%
CCN(CC)S(=O)(=O)c1ccc(C(=O)NCCSc2c(-c3ccc(OC)cc3)[nH]c3ccccc23)cc1	-14.1%	2.2%
Cc1ccccc1NC(=O)CSc1nc(N)c(C#N)cc1C#N	-10.7%	4.6%
CC1=NCCc2c1[nH]c1cc(O)ccc21	12.6µM*!	28.2µM*!
Nc1nc(SCC(=O)NCc2ccc(F)cc2)[nH]c(=O)c1NC(=O)c1ccc(Cl)cc1	25.1µM*	1.7%
Nc1cc2c(nc3c4ccccc4c(N)cc3[n+]2-c2cccc3ccccc23)c2ccccc12 (tested in a mixture with another compound)	1.26µM*	0.3%
O=C(OCc1cccc2ccccc12)C1CC(=O)N(c2ccccc2)C1 (stereo unspecified)	-1.0%	-1.8%
